Results on 40 compounds are retold here after PubChem BioAssay AID602144 (Vanderbilt Specialized Chemistry Center, 2011).

Usually remaining activity stands for the signal under treatment as a percentage of the control signal.

Values joined by “and” are separate entries in the source; they are usually repeats but may differ in a detail not shown here. Equal values may be shown once. Active and inactive are the calls of the source. Cut-off read from the data, not from the text of the source: active = remaining activity below about 50%; inactive = the rest.

The target of this experiment is Phospholipase D1 (Homo sapiens) (UniProt Q13393). The experiment is described as follows: cellular phospholipase D1 activity inhibition – Calu-1 cells, single concentration (AID 602144).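 Note: tested at 200 nM.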 The note with it: cellular PLD1 activity, active compounds read low.
Phospholipase D1 (Homo sapiens), sequence (Q13393 whole entry, looked up): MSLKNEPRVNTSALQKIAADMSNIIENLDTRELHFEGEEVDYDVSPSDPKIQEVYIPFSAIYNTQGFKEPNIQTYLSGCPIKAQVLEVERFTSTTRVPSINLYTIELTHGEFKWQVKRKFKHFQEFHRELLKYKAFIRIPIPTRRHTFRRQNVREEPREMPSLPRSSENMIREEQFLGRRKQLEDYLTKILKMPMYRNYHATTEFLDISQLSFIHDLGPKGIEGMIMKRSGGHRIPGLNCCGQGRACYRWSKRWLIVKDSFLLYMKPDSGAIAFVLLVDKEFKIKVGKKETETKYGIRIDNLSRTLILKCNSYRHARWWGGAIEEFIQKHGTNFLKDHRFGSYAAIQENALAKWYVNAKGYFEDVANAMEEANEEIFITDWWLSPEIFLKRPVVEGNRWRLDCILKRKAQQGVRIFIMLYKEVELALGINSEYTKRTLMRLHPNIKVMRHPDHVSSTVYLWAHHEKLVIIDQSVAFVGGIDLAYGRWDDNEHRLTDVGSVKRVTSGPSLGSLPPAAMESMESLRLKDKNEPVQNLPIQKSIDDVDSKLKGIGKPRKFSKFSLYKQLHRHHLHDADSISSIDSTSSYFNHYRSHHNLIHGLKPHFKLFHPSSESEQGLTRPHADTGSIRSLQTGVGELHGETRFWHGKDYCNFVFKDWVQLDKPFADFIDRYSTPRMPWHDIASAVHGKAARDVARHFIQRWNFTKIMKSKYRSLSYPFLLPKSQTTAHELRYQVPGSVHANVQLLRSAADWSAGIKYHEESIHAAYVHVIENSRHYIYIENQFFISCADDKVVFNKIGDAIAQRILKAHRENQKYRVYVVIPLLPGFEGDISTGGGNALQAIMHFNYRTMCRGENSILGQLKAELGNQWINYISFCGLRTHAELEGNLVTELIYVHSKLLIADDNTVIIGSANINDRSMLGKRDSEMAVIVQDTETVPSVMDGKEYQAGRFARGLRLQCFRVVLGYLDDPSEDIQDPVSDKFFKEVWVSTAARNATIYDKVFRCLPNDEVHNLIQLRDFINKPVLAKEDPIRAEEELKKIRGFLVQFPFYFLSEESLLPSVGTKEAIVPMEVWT
Phospholipase D1 (Homo sapiens), sequence (Q13393 whole entry, looked up): as above
As to `O=C(NCCN1CCC2(CCc3ccccc32)CC1)[C@H]1C[C@@H]1c1ccccc1`, the remaining activity is 125% (inactive).
Next, `O=c1[nH]c2ccccc2n1C1CCN(CCN2CCCC2)CC1`: 112% (inactive).
For `C[C@H](CN1CCC2(CC1)CNc1ccccc12)NC(=O)c1ccc2ccccc2c1` the value was 34.6% (active); for `C[C@@H](CN1CCC(c2nc3ccc(F)cc3[nH]2)CC1)NC(=O)[C@H]1CC1c1ccccc1` (stereo not given in full), 88% (inactive).
As for `CC(C)C(=O)N[C@@H](C)CN1CCC(n2c(=O)[nH]c3ccccc32)CC1`, the remaining activity was 104% (inactive).
Next, `NCCN1CCC(n2c(=O)[nH]c3cc(Cl)ccc32)CC1` (tested in a mixture with another compound): 62.4% (inactive); `O=c1[nH]c2ccccc2n1C1CCN(CCNC(=S)Nc2ccccc2F)CC1`: 109% (inactive).
Consider `C[C@@H](CN1CCC(n2c(=O)[nH]c3cc(-c4ccsc4)ccc32)CC1)NC(=O)[C@H]1C[C@@H]1c1ccccc1`, for which the remaining activity is 41.3% (active).
In the case of `O=C(NCCN1CCN(c2ccncc2)CC1)c1ccccc1-c1ccccc1`, the remaining activity was 147% (inactive).
For the compound `C[C@@H](NC(=O)NCCN1CCC(n2c(=O)[nH]c3ccccc32)CC1)c1ccccc1`, the remaining activity is 131% (inactive) and 118% (inactive).
In the case of `O=C(NCCN1CCC2(C=Cc3ccccc32)CC1)c1cnc2ccccc2c1`, the remaining activity is 126% (inactive).
As to `O=C(C1C[C@@H]1c1ccccc1)N1CCC2(CC1)C(=O)NCN2c1ccccc1` (stereo not given in full), the remaining activity was 86% (inactive).
Regarding `O=C(CCc1ccccc1)NCCN1CCC(n2c(=O)[nH]c3ccccc32)CC1`, the remaining activity was 76.1% (inactive).
With `C[C@H](CN1CCC(n2nnc3ccccc32)CC1)NC(=O)c1ccc2ccccc2c1`, the remaining activity was 27.1% (active).
As to `O=C(NCCN1CC=C(n2c(=O)[nH]c3ccccc32)CC1)[C@H]1C[C@@H]1c1ccccc1`, the remaining activity was 85.3% (inactive).
`O=C(NCCN1CCC(n2c(=O)[nH]c3ccccc32)CC1)N1c2ccccc2C=Cc2ccccc21`: the remaining activity is 92.3% (inactive).
As for `CCS(=O)(=O)NCCN1CCC(n2c(=O)[nH]c3ccccc32)CC1`, the remaining activity is 121% (inactive).
For `O=C(NCCN1CCC(n2c(=O)[nH]c3cc(I)ccc32)CC1)C1CC1c1ccccc1` (stereo not given) the value was 16.1% (active); for `O=C(NCCN1CCC(c2nc3ccccc3[nH]2)CC1)c1ccc2ccccc2c1`, 101% (inactive); for `CCOC(=O)CNC(=O)NCCN1CCC(n2c(=O)[nH]c3ccccc32)CC1`, 136% (inactive).
For `O=C(NCCN1CCC(n2c(=O)[nH]c3ccccc32)CC1)Nc1ccccc1C(F)(F)F`, the remaining activity is 131% (inactive).
For `C[C@@H](CN1CCC2(CC1)CCN(C)C2=O)NC(=O)c1ccc2ccccc2c1` the value was 122% (inactive); for `O=C(NCCN1CCC(c2nc3ccccc3[nH]2)CC1)C1CC1c1ccccc1` (stereo not given), 56.9% (inactive).
Take `C[C@@H](CN1CCC(n2nnc3cc(C(F)(F)F)ccc32)CC1)NC(=O)c1cnc2ccccc2c1`: the remaining activity is 101% (inactive).
For `C[C@@H](CN1CCC(n2c(=O)[nH]c3ccccc32)CC1)NC(=O)c1ccc(C(F)(F)F)cc1`, the remaining activity is 36.5% (active).
As for `O=C(NCCN1CCC(n2c(=O)[nH]c3ccc(F)cc32)CC1)c1ccc(Cl)c(Cl)c1`, the remaining activity was 0% (active).
As to `COc1cccc(N2CCN(CCNC(=O)c3ccc(Cl)cc3)CC2)c1`, the remaining activity was 96.1% (inactive).
As for `Cn1c(=O)n(C2CCN(CCNC(=O)c3ccc4ccccc4c3)CC2)c2ccccc21`, the remaining activity is 71.6% (inactive).
On to `O=C(NCCN1CCC(n2c(=O)[nH]c3ccccc32)CC1)C1CCCCCC1`, for which the remaining activity was 98.9% (inactive).
For `O=C(NCCN1CCC2(C=Cc3ccccc32)CC1)[C@H]1C[C@@H]1c1ccccc1`, the remaining activity is 107% (inactive).
For `O=C(NCCN1CCC2(CC1)CCN(c1ccccc1)C2=O)c1ccc2ccccc2c1`, the remaining activity is 113% (inactive).
Take `CC1(C)[C@@H]2CC[C@@]1(CS(=O)(=O)NCCN1CCC(n3c(=O)[nH]c4ccccc43)CC1)C(=O)C2`: the remaining activity was 103% (inactive).
In the case of `C[C@@H](CN1CCC(n2c(=O)[nH]c3ccccc32)CC1)NC(=O)c1ccc[nH]1`, the remaining activity was 48.2% (active).
Turning to `O=C(NCCN1CCC(n2c(=O)[nH]c3ccccc32)CC1)c1cscn1`, the remaining activity is 16.7% (active).
As for `O=C(NCCN1CCC(n2c(=O)[nH]c3ccccc32)CC1)c1ccc2c(ccc3ccc4ccccc4c32)c1`, the remaining activity is 74.8% (inactive).
Next, `Cc1ccc(C(=O)N[C@@H](C)CN2CCC(n3c(=O)[nH]c4ccc(F)cc43)CC2)cc1`: 27.4% (active); `C[C@@H](CN1CCC(n2c(=O)[nH]c3cc(F)ccc32)CC1)NC(=O)c1ccc(F)c(F)c1`: 19.7% (active); `O=C(NCCN1CCC(n2c(=O)[nH]c3ccccc32)CC1)c1cc2ccc3ccccc3c2c2ccccc12`: 76.6% (inactive).
As for `O=C1c2ccccc2C(=O)N1CCCN1CCC(n2c(=O)[nH]c3cc(Cl)ccc32)CC1`, the remaining activity is 67.5% (inactive).
With `O=C(NCCN1CCC(n2c(=O)[nH]c3ccccc32)CC1)NCc1cccc(F)c1`, the remaining activity was 45.6% (active).
